Here are results for ten compounds from PubChem BioAssay (NCATS).

Results filed as inconclusive are left out. Entries that show only a call come without a potency. Calls of active or inactive are those of the source. Calls come from the whole dose curve; as a rule, active = well fitted cell-killing curve with a large enough effect; inconclusive = small, poorly fitted or top-dose-only effect, or effect the other way; inactive = no such curve, though single readings can be large or run the other way.
Potency is the fitted concentration of half-maximal effect.

The nature of this assay: Viability qHTS for spleen associated tyrosine kinase inhibitor (SYKi) naive MV4-11 cells (AID 1963823). Note: nearly all actives have a fitted effect of over 40% in size. Conditions: MV4-11 AML viability, CellTiter-Glo luminescence, 72 h; series mostly up to 45 µM. The method in brief: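 Seeding of 500 SYKi-naive MV4-11 cells per well onto pre-dispensed compounds preceded a 72 hr incubation at 37 C. Luminescent CellTiter-Glo signal, read after 10 min at room temperature, reflected viable cells.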
In the case of `CC(CC(C)O[C@@H]1O[C@H](CO)[C@@H](O)[C@H](O)[C@H]1O)OC(=O)/C=C/c1ccc(O)cc1` (stereo not given in full), the Potency result was “inactive”. `CC(=O)c1ccc2c(c1)N(CCCN1CCC(CCO)CC1)c1ccccc1S2`: the Potency is 26.6 µM (active). As for `C/C(=C\C=C\C(C)C1CCC2(C)C3CCC4C(C)(C)C(=O)CCC45CC35CCC12C)C(=O)O` (stereo not given), the Potency result is “inactive”. In the case of `C[C@@H]1O[C@@H](O[C@H]2[C@H](O)[C@@H](O[C@@H]3O[C@H](CO)[C@H](O)[C@H](O)[C@H]3O)[C@H](O[C@H]3CC[C@@]4(C)C(CC[C@]5(C)C4CC=C4[C@@H]6CC(C)(C)CC[C@]6(C(=O)O[C@@H]6O[C@H](CO)[C@@H](O)[C@H](O)[C@H]6O)CC[C@]45C)C3(C)C)O[C@@H]2C(=O)O)[C@H](O)[C@H](O)[C@H]1O` (stereo not given in full), the viability (% of control) is 82.7% [at 9.25 µM] (inactive).

As to `CC(=O)NCCc1c[nH]c2ccc(O)cc12`, the Potency entry was “inactive”. The same measure, in the same setting: as for `CC(C)C(C(=O)N1CCCC1C(=O)O)N(C)C(=O)C(O)Cc1ccccc1` (stereo not given), the entry is “inactive”. Still for that read-out and setting: as for `O=C(/C=C/c1ccccc1)OC[C@]12O[C@H]1[C@@H](O)[C@@H]1C=CO[C@@H](O[C@@H]3O[C@H](CO)[C@@H](O)[C@H](O)[C@H]3O)[C@@H]12`, the entry is “inactive”; as for `CC1(C)S[C@@H]2[C@H](NC(=O)[C@H](N)c3ccc(O)cc3)C(=O)N2[C@H]1C(=O)O`, “inactive”; as for `CC(C)C(=O)O[C@@H]1[C@@H](O)[C@@H](O[C@H]2O[C@H](CO)[C@@H](O)[C@H](O)[C@H]2O)O[C@H](CO)[C@H]1O`, “inactive”.

As for `CCCCN1CCCC[C@H]1C(=O)Nc1c(C)cccc1C`, the Potency entry was “inactive”.
